Screening results from PubChem BioAssay.
NPR1 antag = human Npr1 receptor antagonism. HEK293 hNpr1 GloSensor cGMP, ANP-stimulated luminescence. Potency, µM (series often up to 46.3 µM), for inactives: at the highest dose activity change, negative = inhibition, usual class: inhibitors. 76,000 tested, 1.6% active. AID 1347048; calls by dose curve; further: nearly all actives have a fitted effect of over 60% in size
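HEK293 cells stably expressing human Npr1 and cGMP GloSensor pGS-40F, loaded 2 h with 2% GloSensor reagent, given compound 30 min at room temperature. Luminescence read before and 20 min after 0.1 nM hNppA.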
HEK293 tox = HEK 293 cell cytotoxicity | HEK 293 viability, ATP luminescence (CellTiter-Glo), 48-72 h | Potency, µM (titrated, usually from 115 µM), inactives show at the highest dose activity change, negative = cytotoxicity, most hits filed as inhibitors | 94,000 tested, 6.6% active; further: nearly all actives have a fitted effect of over 60% in size
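qHTS cytotoxicity; HEK 293, 250 cells/well; compound pinned; 48 or 72 hr, 37 degree Celsius, 5% CO2, 95% humidity; CellTiter-Glo, 10 min RT; luminescence (ATP).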
GPT2 inhibitor = blocks human glutamate pyruvate transaminase 2; Potency, µM (titrated, usually from 57.7 µM), for inactives: top-dose activity change, negative = inhibition, actives largely listed as inhibitors; 100,000 tested, 0.25% active; Recombinant GPT2, coupled pyruvate oxidase/HRP Amplex Red fluorescence; further: nearly all actives have a fitted effect of over 60% in size
Target sequence (Q8TD30 whole entry, looked up): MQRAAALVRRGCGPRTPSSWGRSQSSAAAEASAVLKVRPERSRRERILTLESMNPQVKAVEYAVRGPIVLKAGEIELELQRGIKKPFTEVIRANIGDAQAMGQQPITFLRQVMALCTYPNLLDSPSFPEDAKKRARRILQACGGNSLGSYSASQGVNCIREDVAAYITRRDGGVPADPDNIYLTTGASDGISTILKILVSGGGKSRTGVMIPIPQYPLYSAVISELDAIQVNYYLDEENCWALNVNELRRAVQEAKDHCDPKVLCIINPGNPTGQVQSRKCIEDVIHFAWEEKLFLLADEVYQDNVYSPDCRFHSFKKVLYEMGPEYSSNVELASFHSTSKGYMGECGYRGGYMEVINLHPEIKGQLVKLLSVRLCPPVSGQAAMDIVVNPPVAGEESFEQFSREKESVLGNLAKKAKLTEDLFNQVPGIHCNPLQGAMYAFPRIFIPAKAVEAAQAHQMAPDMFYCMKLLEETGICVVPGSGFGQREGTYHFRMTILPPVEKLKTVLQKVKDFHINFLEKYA
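GPT2 10ng/uL, a-KG 250uM, L-Ala 2mM, HEPES pH7.5 + 0.0001% Tween; 30 min RT. Then Amplex mix (PO/HRP/ThPP), 30 min RT dark, fluorescence. AOA 50uM used as positive control.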
3T3 cytotox = kills NIH 3T3 cells | NIH 3T3 viability, CellTiter-Glo ATP luminescence, 48-72 h | Potency, µM (titrated, usually from 96.7 µM), for the others: at the highest dose activity change, negative = cytotoxicity, most hits filed as inhibitors | 94,000 tested, 4.3% active | AID 1345082; further: nearly all actives have a fitted effect of over 55% in size
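ATP-dependent luminescence (CellTiter-Glo) served as the viability signal for NIH 3T3 cells treated with compound for 48 or 72 hr at 37 °C.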
FLuc inh = Photinus pyralis luciferase inhibition; P08659; purified P. pyralis luciferase, luminescence, biochemical; Potency, µM (titrated, usually from 115 µM), actives largely listed as inhibitors; 76,000 tested, 2.5% active; AID 1347043; further: nearly all actives have a fitted effect of over 65% in size
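Luminescence read by CCD imaging after purified firefly luciferase (10nM final) was added to substrate buffer holding 10uM D-luciferin and 10uM ATP, pH 7.5, pre-dosed with compound.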
* marks the source's active call; other numbers are inactive results; i = inactive; ? = inconclusive; . = not tested or not shown; [ ] = remark or other dose. Shown are actives, neighbours in structure and some others; about 10% of the full set was active somewhere. Unless noted, the call rests on the fitted dose curve; in most records, active means well fitted curve in the direction sought with a large enough effect; inconclusive means small, poorly fitted or top-dose-only effect, or another doubt; inactive means no such curve, though single readings can be large; an effect the other way counts as inactive or inconclusive. On the % scale 0 is the no-effect control and ±100 the full control effect; potency means the concentration at half of the fitted maximal effect.

SMILES	NPR1 antag	HEK293 tox	GPT2 inhibitor	3T3 cytotox	FLuc inh
CS(=O)(=O)N1CCC2(CC1)CN(c1cccc(F)c1)C2c1ccccc1 (configuration not stated)	.	13µM*	-26%	?	.
COc1cccc(OCC2CN(Cc3cccc(C(F)(F)F)c3)C(=O)c3c(ccnc3-c3ccc(OCC(=O)O)cc3)O2)c1OC (configuration not stated)	0%	5%	-16%	?	45µM*
Cc1cc(C)n(CCC(=O)NCC23CCCC=C2NC(=O)CC3)n1 (configuration not stated)	.	-18%	i	-19%	.
CCOc1ccc(NC(=O)Cn2c(Nc3cc(C)cc(C)c3)nc(C)cc2=O)cc1	-27%	?	-14%	32µM*	i
COCc1nc(-c2ccc(OC3CCN(C(=O)NCc4ccc(F)cc4)C3)cc2)no1 (configuration not stated)	?	?	i	?	i
O=C(Nc1ccc(OC(F)(F)F)cc1)c1cc(-c2ccc[nH]2)n[nH]1	1%	13µM*	0%	25µM*	?
COc1ccccc1CNC(=O)C[C@@H]1c2nc(-c3cccnc3)sc2C[C@@H]2[C@](C)(CO)[C@H](O)CC[C@]21C	-10%	?	2%	79µM*	i
COc1ccc(OCC2(C)COc3ccc(C(=O)N(C)CCN(C)C)cc3N2)cc1 (configuration not stated)	-1%[70.6 µM]	-29%[172 µM]	-1%[88.5 µM]	?	i
O=C(c1cc(F)ccc1F)N1CCC(n2cc(-c3nc(-c4ccccc4)no3)nn2)CC1	-30%	?	i	?	i
Fc1ccc2nc([C@H]3CCN(Cc4ccc(F)c(F)c4)C3)[nH]c2c1	?	56µM*	?	?	?
CC1=C[C@@H](CNC(=O)COCC(=O)O)[C@H](C(C)C)C[C@H]1Cc1nc2ccccc2n1C	-16%[70.6 µM]	-6%[172 µM]	-7%[88.5 µM]	-29%[174 µM]	i
CC1=C[C@@H](CN)[C@H](C(C)C)C[C@H]1Cc1nc2ccc(F)cc2[nH]1	-7%[70.6 µM]	79µM*	-11%[88.5 µM]	100µM*	i
Cc1cc(Cl)ccc1S(=O)(=O)N1CCCC(Cn2c(C)nc3cccnc32)C1 (configuration not stated)	?	20µM*	i	11µM*	i
CC1(C(=O)NCc2ccncc2)CCCc2cnc(Nc3ccccc3F)nc21 (configuration not stated)	1%[70.6 µM]	?	-18%[88.5 µM]	?	i
COc1ccc2ccc(OCc3nc(C(=O)N4CCCNC(=O)C4)co3)cc2c1	?	?	0%	?	?
COc1ccc(-c2nc(C(C)C)nc3c2CN([S+](=O)([O-])c2ccccc2)CC3)cc1	1%	-20%	i	-23%	i
CC1=C(C(=O)OC(C)C)C(c2ccccc2Cl)CC(=O)N1Cc1cccc(F)c1 (configuration not stated)	3%	32µM*	i	?	i
COc1ccc(Nc2cc3c(cn2)CN(Cc2ccncc2)CCN3)cc1OC	-1%[70.6 µM]	?	-6%[88.5 µM]	?	i
Cc1ccc(-c2cc(C(=O)N3CCN(c4ccccc4)CC3)c3cnn(C)c3n2)cc1	.	?	0%	?	.
C=CCn1cc2c3c(cccc31)[C@H](CC(C)C)N[C@H](C(=O)NC1CCCC1)C2	0%[70.6 µM]	40µM*	-1%[88.5 µM]	32µM*	i
CCN1C(=O)CN(C(=O)c2cccs2)CC12CCOCC2	.	-12%	i	-22%	.
CC(=O)Nc1cccc(-c2nc(-c3c(C)noc3C)cc3c2cc(-c2ccccc2)n3C)c1	-30%[70.6 µM]	?	0%[88.5 µM]	11µM*	i
COc1cccc(C(=O)N2CCCC3(CN[S+](=O)([O-])c4cnccc4N3)C2)c1 (configuration not stated)	.	4%	.	-14%	.
COc1ccccc1CN1C(=O)COC[C@@H]1[C@H](O)c1ccc(NC(=O)c2ccccc2)cc1	-9%	?	?	?	i
O=C(c1ccc(Cl)cc1)N1CCC2(CC1)C(=O)NCN2CCc1ccc(Cl)cc1	.	40µM*	3%	?	.
SMILES	NPR1 antag	HEK293 tox	GPT2 inhibitor	3T3 cytotox	FLuc inh
CCC1Oc2ccc(NC(=O)c3ccc(F)cc3F)cc2CN(Cc2ccc3c(c2)OCO3)C1=O (configuration not stated)	-17%	?	4%	-29%	i
CC#CCn1cc2c3c(cccc31)[C@H](CC(C)C)N[C@H](C(=O)NCCNC(C)=O)C2	-2%[70.6 µM]	100µM*	1%[88.5 µM]	?	i
O=C(c1nnc(CNc2ccccc2)n1-c1ccccc1)N1CCC[C@@H]1C(c1ccccc1)c1ccccc1	-30%	?	i	?	i
Cc1ccc(OCc2nc(C3CCN(C(=O)c4ccco4)CC3)no2)cc1	-30%	?	i	?	i
COc1ccccc1Nc1ccnc(N2CCC(C(=O)NCc3cccc(C(F)(F)F)c3)CC2)n1	.	?	-15%	32µM*	.
O=C(NC1CCN(c2nccc(Nc3ccccc3Cl)n2)CC1)c1ccc(F)cc1	.	?	-2%	?	.
O=C(Cc1ccc(Cl)cc1)N1CCN(C(=O)c2nc3cccnc3n(C3CC3)c2=O)CC1	.	i	i	-11%	.
COC1C(=O)N(c2cccc(F)c2)C12CCN(S(=O)(=O)Cc1ccccc1F)CC2 (configuration not stated)	-25%	40µM*	1%	-18%	i
Cc1nc(CN2C[C@H](C(=O)NCc3cccc(F)c3)C[C@@H]2c2ccc(F)cc2)cs1	-2%[70.6 µM]	89µM*	3%[88.5 µM]	?	i
C[S+](=O)([O-])c1ccc(-c2cc(C(=O)NC3CC3)nn3cccc23)cc1	.	?	i	?	.
COCCCn1c(C)cc(C(=O)NCCc2noc(-c3ccccc3)n2)c1C	-3%	40µM*	4%	?	i
CN1CC(=O)N(c2ccccc2F)Cc2c(NCCc3ccccc3)ncnc21	0%	45µM*	?	?	i
O=[S+]1([O-])c2cccnc2OC(COc2ccccc2)CN1C1Cc2ccccc2C1 (configuration not stated)	.	?	0%[27.3 µM]	?	.
COCc1nc(-c2ccc(OC3CN(Cc4ccsc4)C3)cc2)no1	-1%	?	0%	-29%	i
CCOC(=O)c1ccc(NC(=O)N2Cc3[nH]cnc3C[C@H]2c2nc(C(C)C)no2)cc1	1%[70.6 µM]	?	2%[88.5 µM]	100µM*	i
COc1cccc(-c2cc3c(=O)n(CCNC(=O)COc4ccccc4)ccn3n2)c1	-23%	-23%	-1%	-20%	25µM*
COc1cccc(CN2CCC3(CC2)NCCc2c3[nH]c3ccccc23)c1	-15%	32µM*	-6%	35µM*	i
C[C@H](C(=O)NCCN1CCOCC1)C1CC[C@@]2(C)Cc3sc(CS(=O)(=O)Cc4ccc(F)cc4)nc3[C@@H](C)[C@@H]2[C@H]1O (some centres not stated)	4%	-28%	-29%	-24%	i
